Screens deposited in PubChem BioAssay by National Center for Advancing Translational Sciences (NCATS).
In the library only some 5.9% were active in any assay of this set; here they are far more common.
KB-3-1 tox: kills parental KB-3-1 adenocarcinoma cells | KB-3-1 viability, CellTiter-Glo ATP luminescence, 72 h | AID 1347075 | Potency, µM (series often up to 46.1 µM), hits mostly cytotoxic | 400,000 compounds, 1.4% hits; note: % is set by controls: 0 for no effect and ±100 for the full control effect; nearly all actives have a fitted effect of over 60% in size
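Luminescent ATP read-out (CellTiter-Glo) measures survival of drug-naive KB-3-1 cells after 72 h compound exposure at 37 °C. Titration series was screened from lowest to highest concentration, with DMSO vehicle plates as background controls.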
TGFb SMAD3 inh: TGF-b pathway inhibition | 410,000 compounds, 1.2% hits | Potency, µM (highest dose often 46.1 µM), for inactives: at the top dose activity, negative = inhibition, most hits filed as inhibitors | HepG2 CAGA-GFP TGF-b/SMAD3 reporter, GFP fluorescence, 18 h; TGF-beta stimulated, 500 pg/mL final; note: % is set by controls: 0 for no effect and ±100 for the full control effect; nearly all actives have a fitted effect of over 65% in size
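HEPG2 CAGA-GFP, 1000 cells/well; 2 h settle, 37 C; cpd via pin tool; TGF-b 500 pg/mL final; 18 h, 37 C; GFP imaging ex488/em500-530; %Activity normalised to -TGF-b and +DMSO controls; CRC fit, curve class.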
ATXN2 expr inh: reduces ATXN2 reporter expression in HEK-293 cells. HEK-293 ATXN2-luciferase reporter, luminescence, 24 h. Potency, µM (top dose mostly 57 µM), for the others: at the top dose activity change, negative = inhibition, most hits filed as inhibitors. 360,000 compounds, 0.72% hits. AID 1745845; note: % is set by controls: 0 for no effect and ±100 for the full control effect; nearly all actives have a fitted effect of over 55% in size
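qHTS (up to 57 uM final) was run with 24 h compound exposure of reporter cells at 37 °C. Each well was multiplexed: SteadyGlo luminescence measured ATXN2-luciferase expression after a fluorogenic Gly-Phe-AFC viability readout (25 uM final).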
KB-V1 cytotox: kills drug-selected multidrug resistant KB-V1 cells; Potency, µM (series often up to 46.1 µM), actives largely listed as cytotoxic; KB-V1 MDR cells viability, CellTiter-Glo, 72 h; 400,000 compounds, 3.4% hits; note: % is set by controls: 0 for no effect and ±100 for the full control effect; nearly all actives have a fitted effect of over 60% in size
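Drug-selected KB-V1 cells, grown in DMEM lacking phenol red with 10% FBS, receive compound titrations; after three days at 37 degrees C, surviving cell ATP is quantified by CellTiter-Glo luminescence and responses normalized and curve-fitted.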
HepG2 viability: counter-screen for TGF-b inhibitors: cytotoxicity in HepG2 cells; HepG2 CAGA-GFP viability, ATP luminescence, 18 h; Potency, µM (highest dose often 46.1 µM), inactives show at the highest dose activity change, negative = cytotoxicity, actives largely listed as cytotoxic; 410,000 compounds, 0.76% hits; AID 588856
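CellTiter-Glo luminescence gave cytotoxicity after 18 hours at 37 degrees C. The cells were HepG2 CAGA-GFP in 1% FBS DMEM, stimulated with 500 pg/mL TGF-beta after compound addition. %Activity was normalised to no-cell wells (complete cell-killing) and DMSO (no toxicity), and curves were fitted and classified.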
S2 tox: cell viability loss in ATXN counter-screen. S2 cells (HEK-293 line with an ATXN2-luciferase reporter) viability, CellTiter-Fluor protease fluorescence, 24 h. Potency, µM (doses to about 56.7 µM), most hits filed as cytotoxic. 400,000 compounds, 0.49% hits. AID 651635; note: nearly all actives have a fitted effect of over 40% in size
* hit, by the source's call; i = inactive; ? = inconclusive; nt = not tested or not shown. Calls come from the whole dose curve; as a rule, active = well fitted curve in the direction sought with a large enough effect; inconclusive = small, poorly fitted or top-dose-only effect, or another doubt; inactive = no such curve, though single readings can be large; an effect the other way counts as inactive or inconclusive. Potency is the fitted concentration of half-maximal effect.

SMILES	KB-3-1 tox	TGFb SMAD3 inh	ATXN2 expr inh	KB-V1 cytotox	HepG2 viability	S2 tox
COc1ccc(-c2cc(-c3ccccc3O)[nH]n2)cc1OC	i	13%	165%	i	-25%	i
O=C1/C(=C/c2ccc([N+](=O)[O-])cc2)C=C(c2ccccc2)N1c1ccc(O)cc1	?	9%	20µM*	5.8µM*	-9%	?
CCc1ccc2oc(-c3ccc(C)c(NC(=O)COc4ccccc4Cl)c3)nc2c1	i	1%	nt	i	-10%	nt
Cc1ccc(C(=O)CSc2nnc3c4ccccc4nc(C(C)(C)C)n23)cc1	23µM*	0%	-16%	?	-7%	i
CC(C)c1ccc(C2c3c(-c4ccccc4O)n[nH]c3C(=O)N2Cc2ccncc2)cc1 (centres undefined)	i	?	-8%	?	-54%	32µM*
CCN(CC)S(=O)(=O)c1ccc(-c2nnc(SC)o2)cc1	i	?	13%	15µM*	-1%	i
CCC1CCCCN1S(=O)(=O)c1ccc(C(=O)Nc2sc3c(c2C(N)=O)CCC3)cc1 (centres undefined)	i	-9%	4%	i	-10%	i
Cc1ccc(S(=O)(=O)N(CC(=O)NC2CCCC2)c2cccc(C)c2)cc1	i	-15%	1%	4.1µM*	0%	i
COc1ccc(Oc2nc(C)cc(C)c2S(=O)(=O)c2ccc(C)cc2)cc1	i	-2%	-10%	21µM*	-19%	i
Cc1cc2c(cc1C)NC(CC(=O)Nc1ccccc1SC(F)(F)F)C(=O)N2 (centres undefined)	i	22%	26%	i	7%	nt
O=C(CSc1ncccn1)N1CCCCCC1	i	12%	5%	i	-1%	i
O=C(Nc1cc(Cl)cc2c1-c1ccc(Cl)cc1C2O)C(Cl)Cl (centres undefined)	?	?	-38%	18µM*	-15%	i
C/C(=N\NC(=O)c1cc(C)nc2ccccc12)c1ccco1	i	1%	-17%	i	-1%	i
O=C(Nc1ccc(-c2nc3ccccc3[nH]2)cc1)c1ccc(C(F)(F)F)cc1	i	nt	nt	i	nt	nt
COc1ccc(-n2nc3cc(C)c(NC(C)=O)cc3n2)cc1	i	9%	8.9µM*	i	1%	i
Cc1cc(C)c2ccc(Cl)cc2n1	i	3%	4%	i	8%	i
COc1cccc(-c2csc(N3CCN(C(=O)C4CCCCC4)CC3)n2)c1	?	?	-1%	18µM*	-23%	i
COc1cc2[nH]c(=O)n(CCCC(=O)NCc3ccccc3)c(=O)c2cc1OC	i	-6%	-2%	i	2%	i
CC(C)OCCCn1c(=S)[nH]c2ccc(N3CCOCC3)cc2c1=O	?	-10%	-12%	6.5µM*	0%	i
CCCCc1nc2ccccc2c(=O)n1NC(=O)c1c(O)c2c(n(CC(C)C)c1=O)CCCC2	4.6µM*	14%	4%	2.6µM*	9%	i
COc1cc(=O)n2c(c1C(=O)N(C)Cc1ccsc1)CCN(Cc1c(C)nc3sccn13)CC2	nt	nt	nt	nt	nt	i
Fc1ccccc1-c1nc(N2CCCCC2)c2ccccc2n1	?	-18%	5%	13µM*	-12%	i
Cc1ccc(F)c([C@H]2C3C=CCC(c4ccccc4)C3C(=O)N2Cc2ccccc2)c1 (some centres undefined)	?	18µM*	-21%	i	-48%	?
CC/C(=C/c1ccccc1OC)c1cc(-c2ccccc2)cc2oc3ccccc3c12	i	-4%	nt	i	9%	nt
Cc1ccccc1N=C1SC(CC(=O)Nc2ccc3ccccc3c2)C(=O)N1Cc1ccccn1 (centres undefined)	?	?	?	21µM*	-26%	?
Cc1nc2c(C(=O)NCCc3ccc(Cl)cc3)c[nH]n2c(=O)c1Cc1ccc(Cl)cc1	nt	?	nt	nt	11µM*	nt
COc1ccc(Cl)cc1NC(=S)NNC(=O)C1(C)CC1(Cl)Cl (centres undefined)	i	20µM*	-11%	i	-42%	i
